# Some of the results follow. Unmarked numbers belong to inactive results. How the calls were made is not given here.
# Assay: AlphaScreen optical interference compounds, dose response, counter-screen, biochemical, HTS (AID 1259373)
# Details: AlphaScreen optical interference counterscreen, cell-free
structure (smiles),measurement,value
CCOC(=O)C1C2NC(=S)N(CC)C1(C)Oc1ccc(Cl)cc12 (stereo unspecified),IC50,> 8.6 µM
